# Reference: PubChem BioAssay (NCATS)
# Inconclusive results are not listed. Entries that show only a call come without a potency. The source made the active and inactive calls. Calls follow the shape of the full dose curve.
# Tests used:
# [1] = Primary qHTS for Huh7 cytotoxicity: counterscreen for inhibitors of MERS-S pseudotyped particle cell entry (AID 1479147); conditions: cell viability read-out; series mostly up to 57.1 µM
# [2] = Primary qHTS for Vero E6 cytotoxicity: counterscreen for inhibitors of SARS-S pseudo-typed particle cell entry (AID 1479150); conditions: cell viability; series mostly up to 57.1 µM; also: potency is read from the fitted curve at half-maximal effect
# [3] = Confirmatory qHTS for VERO E6 Cytotoxicity Assay: Counterscreen for SARS-CoV-2 CPE Assay (AID 1508605); conditions: cell viability luminescence; series mostly up to 20 µM; also: nearly all actives have a fitted effect of over 60% in size; also: potency is read from the fitted curve at half-maximal effect
# [4] = Confirmatory qHTS for activators (rescue) of SARS-CoV-2 Cytopathic Effect (CPE) (AID 1508606); conditions: Vero E6 SARS-CoV-2 CPE rescue, viability luminescence; series mostly up to 20 µM; also: nearly all actives have a fitted effect of over 70% in size; also: potency is read from the fitted curve at half-maximal effect
# [5] = Primary qHTS for inhibitors of MERS-S pseudo-typed particle cell entry (AID 1479149); conditions: MERS-S pseudotyped particle entry, luciferase; series mostly up to 57.1 µM; also: potency is read from the fitted curve at half-maximal effect; nearly all actives have a fitted effect of over 60% in size
structure (smiles),measurement,setting,value
O=C(CCCN1CC=C(n2c(=O)[nH]c3ccccc32)CC1)c1ccc(F)cc1,Potency,[1],inactive
same,Potency,[2],inactive
CCCCN(CCCC)CC(O)c1cc(Cl)cc2c1-c1ccc(Cl)cc1/C2=C/c1ccc(Cl)cc1 (stereo not drawn),Potency,[1],inactive
same,Potency,[2],inactive
C[C@@H](CN(C)C)CN1c2ccccc2Sc2ccccc21,Potency,[1],inactive
same,Potency,[2],inactive
same,Potency,[3],inactive
NC(=NCCCCCCN=C(N)/N=C(\N)Nc1ccc(Cl)cc1)/N=C(\N)Nc1ccc(Cl)cc1,Potency,[1],inactive
same,Potency,[2],inactive
CC(C)C[C@@H]1[C@H](c2ccccc2)OC(=O)N1CCCN1CCCCCC1,Potency,[1],inactive
same,Potency,[2],inactive
CN1CCCCC1CCN1c2ccccc2Sc2ccc(S(C)=O)cc21 (stereo not drawn),Potency,[1],inactive
same,Potency,[2],inactive
same,Potency,[3],inactive
CCCCCC(=O)O[C@]1(C(C)=O)CC[C@H]2[C@@H]3CCC4=CC(=O)CC[C@]4(C)[C@H]3CC[C@@]21C,Potency,[1],inactive
same,Potency,[2],inactive
CC(=O)c1ccc2c(c1)N(CCCN1CCC(CCO)CC1)c1ccccc1S2,Potency,[1],inactive
same,Potency,[2],inactive
same,Potency,[3],inactive
same,Potency,[4],11.2 µM (active)
CO[C@@H]1[C@@H](O[C@@H]2O[C@H](C)[C@@H](O[C@H]3C[C@@](C)(O)[C@@H](O)[C@H](C)O3)[C@H](N(C)C)[C@H]2O)[C@@H](CC=O)C[C@@H](C)[C@@H](O[C@@H]2CC[C@H](N(C)C)[C@@H](C)O2)/C=C/C=C/C[C@@H](C)OC(=O)C[C@H]1OC(C)=O,Potency,[1],inactive
same,Potency,[2],inactive
same,Potency,[3],inactive
COc1cccc(CCc2ccccc2OCC(CN(C)C)OC(=O)CCC(=O)O)c1 (stereo not drawn),Potency,[1],inactive
same,Potency,[2],inactive
same,Potency,[3],inactive
CC1(C)CCC(C)(C)c2cc(NC(=O)c3ccc(C(=O)O)cc3)ccc21,Potency,[1],inactive
same,Potency,[2],inactive
CN1[C@@H]2CC[C@H]1CC(OC(=O)c1c[nH]c3ccccc13)C2 (stereo partly drawn),Potency,[1],inactive
same,Potency,[2],inactive
C#C[C@]1(OC(C)=O)CC[C@H]2[C@@H]3CCC4=C[C@@H](OC(C)=O)CC[C@@H]4[C@H]3CC[C@@]21C,Potency,[1],inactive
same,Potency,[2],inactive
O=C1NCCN1CCN1CCC(c2cn(-c3ccc(F)cc3)c3ccc(Cl)cc23)CC1,Potency,[5],8.91 µM (active)
Cc1ccc2nc(N)[nH]c(=O)c2c1Sc1ccncc1,Potency,[2],inactive
O=C(Oc1cccc2cccnc12)c1ccccc1,Potency,[5],12.6 µM (active)
same,Potency,[2],5.62 µM (active)
CC(C(O)c1ccccc1)N(C)CCOC(c1ccccc1)c1ccccc1 (stereo not drawn),Potency,[5],22.4 µM (active)
same,Potency,[2],inactive
same,Potency,[3],inactive
same,Potency,[4],10 µM (active)
COc1cc(N)c(Cl)cc1C(=O)NC1CCN(CCCOc2ccc(F)cc2)CC1OC (stereo not drawn),Potency,[2],inactive
CCCCOc1ccc(C(=O)CCN2CCCCC2)cc1,Potency,[2],inactive
O=c1c(-c2ccccc2)c1-c1ccccc1,Potency,[2],inactive
CN1CCCN(C(c2ccccc2)c2ccc(Cl)cc2)CC1 (stereo not drawn),Potency,[2],inactive
same,Potency,[4],10 µM (active)
CC(C)COCC(CN(Cc1ccccc1)c1ccccc1)N1CCCC1 (stereo not drawn),Potency,[5],8.91 µM (active)
same,Potency,[2],inactive
same,Potency,[3],inactive
same,Potency,[4],11.2 µM (active)
O=C1NC2CCCCN2C12CCN(CCCN1c3ccccc3CCc3ccc(Cl)cc31)CC2 (stereo not drawn),Potency,[5],12.6 µM (active)
same,Potency,[2],inactive
O=C(CCCN1CCC(O)(c2ccc(Br)cc2)CC1)c1ccc(F)cc1,Potency,[2],inactive
CN1CCCC(n2nc(Cc3ccc(Cl)cc3)c3ccccc3c2=O)CC1 (stereo not drawn),Potency,[2],inactive
CC1CCCCN1CCCOC(=O)c1ccc(OC2CCCCC2)cc1 (stereo not drawn),Potency,[1],inactive
same,Potency,[2],inactive
same,Potency,[3],inactive
same,Potency,[4],8.91 µM (active)
NC(N)=N/N=C/c1c(Cl)cccc1Cl,Potency,[2],inactive
c1ccc(-c2ccc(C(c3ccccc3)n3ccnc3)cc2)cc1 (stereo not drawn),Potency,[1],inactive
same,Potency,[3],inactive
CCN(CC)CCCC(C)Nc1c2ccc(Cl)cc2nc2ccc(OC)cc12 (stereo not drawn),Potency,[3],11.2 µM (active)
same,Potency,[4],inactive
COc1ccc(CCN2CCC(Nc3nc4ccccc4n3Cc3ccc(F)cc3)CC2)cc1,Potency,[5],12.6 µM (active)
CCN(CC)CCOc1ccc2c(c1)C(=O)c1cc(OCCN(CC)CC)ccc1-2,Potency,[3],11.2 µM (active)
COc1ccc2cc1Oc1ccc(cc1)C[C@H]1c3c(cc4c(c3Oc3cc5c(cc3OC)CCN(C)[C@@H]5C2)OCO4)CCN1C,Potency,[5],3.55 µM (active)
same,Potency,[3],11.2 µM (active)
same,Potency,[4],1 µM (active)
CN(C)CCCN1c2ccccc2Sc2ccc(C(F)(F)F)cc21,Potency,[4],10 µM (active)
CCCCCCCCCCCCCCCC[N+](C)(C)CCN(Cc1ccc(OC)cc1)c1ncccn1,Potency,[5],10 µM (active)
O=C(CCCN1CCN(c2ccc(F)cc2)CC1)NC1c2ccccc2CSc2ccccc21 (stereo not drawn),Potency,[1],inactive
same,Potency,[2],inactive
same,Potency,[3],inactive
same,Potency,[4],inactive
